# Bioassay records deposited in PubChem by National Center for Advancing Translational Sciences (NCATS).
# Rows were chosen to be rich in hits. Some 7% of all compounds tested hit in one or more screens of this group.
# KAT2A inh: qHTS Assay for Inhibitors of GCN5L2 | Histone acetyltransferase KAT2A (Homo sapiens), Q92830 | GCN5L2 HAT assay, ThioGlo1 CoA-SH fluorescence | Potency, µM (doses to about 58.9 µM), for the others: top-dose activity change, negative = inhibition, usual class: inhibitors | actives 0.21% (n = 390,000) | AID 504327, 2011; note: potency is the fitted concentration of half-maximal effect; % is set by controls: 0 for no effect and ±100 for the full control effect
# Target sequence (Q92830 whole entry, looked up): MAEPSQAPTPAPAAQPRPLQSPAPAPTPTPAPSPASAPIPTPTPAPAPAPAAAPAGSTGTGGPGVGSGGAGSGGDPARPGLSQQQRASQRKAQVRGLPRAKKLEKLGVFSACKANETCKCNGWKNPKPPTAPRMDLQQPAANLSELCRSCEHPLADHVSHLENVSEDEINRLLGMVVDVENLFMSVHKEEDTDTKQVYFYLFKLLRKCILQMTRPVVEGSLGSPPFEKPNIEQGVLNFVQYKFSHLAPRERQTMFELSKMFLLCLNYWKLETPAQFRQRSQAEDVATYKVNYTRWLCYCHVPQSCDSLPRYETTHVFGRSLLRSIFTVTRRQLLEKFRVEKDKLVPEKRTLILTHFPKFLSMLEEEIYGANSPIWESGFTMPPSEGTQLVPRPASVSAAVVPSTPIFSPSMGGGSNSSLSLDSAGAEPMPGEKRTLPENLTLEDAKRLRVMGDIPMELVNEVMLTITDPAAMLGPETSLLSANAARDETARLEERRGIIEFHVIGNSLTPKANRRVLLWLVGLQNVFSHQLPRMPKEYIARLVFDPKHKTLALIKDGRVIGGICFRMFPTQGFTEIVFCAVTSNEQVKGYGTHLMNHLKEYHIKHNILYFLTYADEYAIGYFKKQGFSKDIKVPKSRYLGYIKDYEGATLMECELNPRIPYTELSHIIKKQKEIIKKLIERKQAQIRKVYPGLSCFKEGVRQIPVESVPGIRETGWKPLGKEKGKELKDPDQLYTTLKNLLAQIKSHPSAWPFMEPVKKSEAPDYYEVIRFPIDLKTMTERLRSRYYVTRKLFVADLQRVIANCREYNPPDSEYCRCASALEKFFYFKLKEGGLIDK
#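 Free CoA generated was detected with ThioGlo1 (50uM) fluorescence at Ex340nm/Em540nm, read immediately and after 20 min at room temperature. Enzyme, 20 nM in HEPES pH 7.5 buffer, saw compounds 15 min before adding 75uM H3(1-25) peptide and 70uM acetyl-CoA.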
# PI5P4Ka inh: qHTS for Inhibitors of phosphatidylinositol 5-phosphate 4-kinase (PI5P4K); PI5P4Kalpha enzyme, ADP-Glo luminescence, 60 min; stronger effect = lower value; max response, %; actives 1.2% (n = 330,000); AID 652105, 2013; active = max response of -50% or lower; inconclusive = between -30% and -50%; inactive = -30% or higher; note: value at the top dose of about 77 µM; % is set by controls: 0 for no effect and ±100 for the full control effect
#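 qHTS, 1536-well: enzyme/substrate mix, compound by pin tool, 5 microM ATP final; RT 60 min; ADP-Glo reagents 1 (45 min) then 2 (30 min); luminescence.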
# BAZ2B block: qHTS Assay for Inhibitors of BAZ2B | AlphaScreen BAZ2B-H3K14Ac peptide displacement | Bromodomain adjacent to zinc finger domain protein 2B (Homo sapiens), Q9UIF8 | Potency, µM (top dose mostly 114 µM), without a hit: top-dose activity change, negative = inhibition, actives largely listed as inhibitors | actives 4.4% (n = 360,000); note: potency is the fitted concentration of half-maximal effect; % is set by controls: 0 for no effect and ±100 for the full control effect; nearly all actives have a fitted effect of over 60% in size
#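 AlphaScreen displacement of biotin-H3(5-23)K14Ac peptide (50 nM final) from BAZ2B (50 nM final) in PBS pH 7.4, 0.01% Tween-20; complex preformed 30 min RT, then compounds (top 110 uM) 30 min RT, beads 20 min dark.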
# HP1b binding inh: HTS for Inhibitors of HP1-beta Chromodomain Interactions with Methylated Histone Tails. Potency, µM (top dose mostly 114 µM), without a hit: at the top dose activity change, negative = inhibition, actives largely listed as inhibitors. AID 540317, 2011. AlphaScreen HP1-beta / biotin-H3K9me3 peptide binding. actives 0.56% (n = 390,000). Chromobox protein homolog 1 (Homo sapiens), P83916; note: potency is the fitted concentration of half-maximal effect; nearly all actives have a fitted effect of over 70% in size
#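 HP1-beta protein (50 nM final) preincubated 30 min at room temperature with biotinylated H3(1-18)K9me3 peptide (50 nM) in PBS pH 7.4, 0.01% Tween-20, then compound added for 30 min. AlphaScreen streptavidin donor/nickel chelate acceptor beads (10 ug/mL final), 30 min dark, luminescence read.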
# PLK1 PBD inh: qHTS for Inhibitors of PLK1-PDB (polo-like kinase 1 - polo-box domain): Primary Screen; actives 2.8% (n = 360,000); Plk1 PBD binding of FITC phosphopeptide, fluorescence polarization; Potency, µM, for inactives: max response, negative = inhibition, actives largely listed as inhibitors; note: potency is the fitted concentration of half-maximal effect; series mostly up to about 57 µM; % is set by controls: 0 for no effect and ±100 for the full control effect; nearly all actives have a fitted effect of over 65% in size
# JMJD2A Tudor: qHTS Assay for Inhibitors of JMJD2A-Tudor Domain | AlphaScreen JMJD2A-Tudor / H3K4me3 peptide binding | AID 504339, 2011 | Lysine-specific demethylase 4A (Homo sapiens), O75164 | Potency, µM (top dose mostly 114 µM), inactives show top-dose activity change, negative = inhibition, actives largely listed as inhibitors | actives 4.4% (n = 390,000); note: potency is the fitted concentration of half-maximal effect; % is set by controls: 0 for no effect and ±100 for the full control effect; nearly all actives have a fitted effect of over 50% in size
# * marks the source's active call; other numbers are inactive results; ? = inconclusive; nt = no result shown; ! = not confirmed by another sample; [ ] = dose if it differs, or a comment. Unless noted, calls come from the whole dose curve; as a rule, active = well fitted curve in the direction sought with a large enough effect; inconclusive = small, poorly fitted or top-dose-only effect, or another doubt; inactive = no such curve, though single readings can be large; an effect the other way counts as inactive or inconclusive.
SMILES,KAT2A inh,PI5P4Ka inh,BAZ2B block,HP1b binding inh,PLK1 PBD inh,JMJD2A Tudor
Cc1cc(/C=C2\SC(=S)N(Cc3ccco3)C2=O)c(C)n1-c1cccnc1,28%,8,13µM*,6%,38µM*,-23%
COc1ccc(C(=O)NNC(=O)C(=O)Nc2ccc(C)c(Cl)c2)cc1,-3%,-22,-8%,18%,27µM*,?
Cc1nc2c(C)cccn2c1/C(O)=C1\C(=O)C(=O)N(CCN(C)C)C1c1ccccc1 (centres undefined),-4%,-1,-1%,14%,0%,-5%
CC(=O)C1=NN(c2ccccc2)C(c2cccs2)N1c1ccc(N(C)C)cc1 (centres undefined),0%,nt,45µM*,?,-9%,14µM*
c1ccc2c(Cc3c[nH]c4ccccc34)c[nH]c2c1,3%,nt,nt,nt,nt,nt
CCn1c(-c2ccccc2O)n[nH]c1=S,3%,nt,-32%,29%,-22%,4µM*
O=C1c2cccc(Sc3ccccc3)c2C(=O)c2c(Sc3ccccc3)cccc21,-1%,6,16µM*,7.9µM*,-8%,3.2µM*
COc1ccc(/C=N/Nc2cc(N3CCCC3)nc(N3CCCC3)n2)cc1,-13%,-4,?,-10%,-6%,?
CC(C)COC(=O)Nc1nnc(Cc2ccccc2)s1,-3%,-1,-6%,-4%,?,18µM*
Cc1c(C(=O)Nc2ccccc2[N+](=O)[O-])csc1-c1ccccc1,-1%,14,11µM*,28µM*,1%,?
Cc1ccc(/C=C/c2nc3ccccc3n2S(=O)(=O)c2cccc(Cl)c2)cc1,-6%,nt,7%,22%,nt,-6%
COc1ccc2[nH]c(C)c(CCNC(=S)Nc3ccc(C)cc3)c2c1,-13%,-1,nt,-23%,-15%,50µM*
Cc1cc(NC(=O)CCC(=O)N(c2ccccc2)C(C(=O)NC2CCCC2)c2ccccc2C)no1 (centres undefined),0%,-1,-2%,8%,5%,-8%
COc1ccc(C(=O)NNC(=O)c2ccccn2)cc1,-4%,-57*,-3%,38%,2%,8%
CCn1c(=O)sc2cc(NS(=O)(=O)c3ccc(F)c(C)c3)ccc21,-10%,nt,2%,38%,nt,-5%
Cc1cc(N2CCN(c3ccccc3Cl)CC2)n2cc(-c3ccccc3)nc2n1,-9%,-8,?,0%,-4%,?
O=C(CNC(=O)c1ccccc1)Sc1ccccc1,nt,-3,nt,89%,4.7µM*,10%
O=C(COc1ccc(Cl)cc1Cl)NCCN1CCCCC1,nt,0,nt,nt,3%,nt
COc1ccc(N2CCN(c3cc(C)c4cccc(C)c4n3)CC2)cc1,-8%,4,?,?,2%,22µM*
COc1ccc(N2CCN(C(=O)c3ccc(C)c(NC(=O)C4=C(C)OCCS4)c3)CC2)cc1,-26%,-2,45µM*,22%,-18%,?
COc1ccccc1-n1c(N)c(C(N)=O)sc1=S,?,nt,-1%,-13%,19µM*,-14%
Cc1cc(C)c(C)c(OCCN2CC(C)OC(C)C2)c1 (centres undefined),-1%,0,32µM*,?,-2%,5.6µM*
Cc1nc(NC(C)c2ccccc2)sc1C(=O)Nc1ccccc1 (centres undefined),-6%,-4,?,4%,24µM*,-22%
CC1(C)CC(=O)c2sc(NS(=O)(=O)Cc3ccccc3)nc2C1,-15%,nt,4%,-13%,24µM*,-28%
Cn1c(=S)c2[nH]c(SCCC(C)(C)C)nc2n(C)c1=O,nt,1,nt,1%,-16%,22µM*
SMILES,KAT2A inh,PI5P4Ka inh,BAZ2B block,HP1b binding inh,PLK1 PBD inh,JMJD2A Tudor
COc1cccc(/C=N/NC(=O)C(=O)NCc2cccnc2)c1O,29%,0,20µM*,31%,-10%,?
COC(=O)c1ccc(C2Nc3c(C)cc(C)cc3C3C=CCC32)cc1 (centres undefined),-4%,nt,79µM*,2%,nt,?
COc1ccc(C(=O)OCc2ccccc2C#N)cc1S(=O)(=O)N1CCOCC1,nt,-1,nt,nt,7%,nt
Cc1ccn2c(Nc3ccc(F)cc3)c(-c3ccccn3)nc2c1,-5%,nt,14µM*,-14%,nt,25µM*
C=CCOc1ccc(C=NNc2ccc(S(=O)(=O)Nc3ccccc3C(=O)O)cc2[N+](=O)[O-])cc1OC,?,-83*,nt,?,?,16µM*
O=C(OCCN1CCOCC1)c1cccnc1,1.1µM*!,nt,-6%,21%,-3%,-5%
CC(C)(C)c1csc(NC(=O)c2ccncc2)n1,2%,-5,-27%,15%,-3%,-5%[11.4 µM]
O=C(COc1ccc(/C=N/NC(=O)c2ccccc2O)cc1)Nc1ccc([N+](=O)[O-])cc1,-4%,0,-6%,37%,21µM*,-10%
CC(=O)Oc1ccc(/C=C(\NC(=O)c2cccc(Br)c2)C(=O)Nc2ccc(C(=O)O)cc2)cc1,nt,-3,nt,45%,-11%,-7%
NC(=O)c1c(NC(=O)c2ccncc2)sc2c1CCCC2,-12%,-6,1%,29%,-22%,-18%
C=CCOc1c(Br)cc(CNc2ccc3[nH]c(=O)[nH]c3c2)cc1OCC,-12%,4,-19%,1%,-6%,-23%
CN(C)CCCC1Sc2ccccc2Sc2ccccc21 (centres undefined),nt,3,nt,71µM*,-5%,20µM*
